# Tests used:
# Test in all cases: DAPPL (digital affinity profiling via proximity ligation, sequencing); 10 mM Tris-HCl pH 7.5, 50 mM NaCl, 1 mM DTT, 4% glycerol, room temperature, 30 min; GST-TFs on glutathione beads, 16-mer random dsDNA library, 0.1% formaldehyde crosslink after washing; high values mean tight binding
# FEV = target: T1, FEV (Homo sapiens, UniProt Q99581 1-238); conditions: protein: recombinant; tags: N-terminal GST; dsDNA, one strand shown
# T1 sequence: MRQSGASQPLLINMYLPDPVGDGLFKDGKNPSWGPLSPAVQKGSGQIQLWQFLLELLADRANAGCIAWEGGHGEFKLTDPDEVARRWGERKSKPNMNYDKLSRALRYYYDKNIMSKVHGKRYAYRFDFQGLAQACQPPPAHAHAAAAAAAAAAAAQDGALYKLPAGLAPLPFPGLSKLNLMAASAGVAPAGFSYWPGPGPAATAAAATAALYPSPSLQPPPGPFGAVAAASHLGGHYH
# Outline: (§1)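 The binding signal reported is, for every hexamer, its read frequency for a factor over its read frequency for the tag-only sample. Reads came from pools of yeast-expressed, GST-fused human transcription factors on glutathione beads, barcoded with DNA and mixed with that sample, which were incubated with 200 nmole of a random double-stranded 16-mer DNA library in Tris/NaCl/DTT/glycerol buffer at room temperature for 30 min. After washing, the pools were crosslinked with 0.1% formaldehyde, proximity-ligated with BsaI/T4 ligase for 1 h at 37 °C, PCR-amplified and sequenced on an Illumina NextSeq500.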
# ETV5 = ETV5 (Homo sapiens, UniProt P41161 1-510); conditions: protein: recombinant; tags: N-terminal GST; dsDNA, one strand shown
# Outline: as §1
# HSF1 = HSF1 (Homo sapiens, UniProt Q00613 1-529); conditions: protein: recombinant; tags: N-terminal GST; chain copies: 3; dsDNA, one strand shown
# Outline: as §1
# SPIC = target: T2, SPIC (Homo sapiens, UniProt Q8N5J4 1-248); conditions: protein: recombinant; tags: N-terminal GST; dsDNA, one strand shown
# T2 sequence: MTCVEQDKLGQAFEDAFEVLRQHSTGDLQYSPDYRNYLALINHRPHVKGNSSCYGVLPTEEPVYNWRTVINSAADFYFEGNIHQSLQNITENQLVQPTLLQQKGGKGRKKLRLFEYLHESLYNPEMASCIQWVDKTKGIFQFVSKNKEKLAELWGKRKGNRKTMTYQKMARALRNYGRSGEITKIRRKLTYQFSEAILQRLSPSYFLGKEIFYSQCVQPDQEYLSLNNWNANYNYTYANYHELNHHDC
# Outline: as §1
# ELF4 = ELF4 (Homo sapiens, UniProt Q99607 1-663); conditions: protein: recombinant; tags: N-terminal GST; dsDNA, one strand shown
# Outline: as §1
# ELK4 = target: T3, ELK4 (Homo sapiens, UniProt P28324-2 1-405); conditions: protein: recombinant; tags: N-terminal GST; dsDNA, one strand shown
# T3 sequence: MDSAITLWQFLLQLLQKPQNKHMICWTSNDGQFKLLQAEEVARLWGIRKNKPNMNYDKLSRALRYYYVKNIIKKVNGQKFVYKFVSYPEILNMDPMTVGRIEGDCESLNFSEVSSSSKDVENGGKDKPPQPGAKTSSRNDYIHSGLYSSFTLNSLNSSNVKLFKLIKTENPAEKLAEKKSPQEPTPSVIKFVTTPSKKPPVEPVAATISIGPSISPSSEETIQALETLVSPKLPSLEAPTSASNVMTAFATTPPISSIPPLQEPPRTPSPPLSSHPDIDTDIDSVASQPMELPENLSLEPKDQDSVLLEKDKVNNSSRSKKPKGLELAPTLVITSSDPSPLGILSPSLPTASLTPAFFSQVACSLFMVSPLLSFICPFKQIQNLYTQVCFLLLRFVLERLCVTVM
# Outline: as §1
# ETV2 = target: T4, ETV2 (Homo sapiens, UniProt O00321 1-342); conditions: protein: recombinant; tags: N-terminal GST; dsDNA, one strand shown
# T4 sequence: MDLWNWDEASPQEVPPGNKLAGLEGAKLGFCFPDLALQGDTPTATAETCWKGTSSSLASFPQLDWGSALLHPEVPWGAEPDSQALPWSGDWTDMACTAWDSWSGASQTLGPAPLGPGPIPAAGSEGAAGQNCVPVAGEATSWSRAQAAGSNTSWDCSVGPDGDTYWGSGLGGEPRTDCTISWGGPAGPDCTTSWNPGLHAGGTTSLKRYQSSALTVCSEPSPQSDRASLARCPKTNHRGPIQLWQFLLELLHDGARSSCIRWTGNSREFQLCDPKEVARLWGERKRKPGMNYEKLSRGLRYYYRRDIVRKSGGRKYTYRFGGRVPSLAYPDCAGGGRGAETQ
# Outline: as §1
# ELF3 = target: T5, ELF3 (Homo sapiens, UniProt P78545 1-371); conditions: protein: recombinant; tags: N-terminal GST; dsDNA, one strand shown
# T5 sequence: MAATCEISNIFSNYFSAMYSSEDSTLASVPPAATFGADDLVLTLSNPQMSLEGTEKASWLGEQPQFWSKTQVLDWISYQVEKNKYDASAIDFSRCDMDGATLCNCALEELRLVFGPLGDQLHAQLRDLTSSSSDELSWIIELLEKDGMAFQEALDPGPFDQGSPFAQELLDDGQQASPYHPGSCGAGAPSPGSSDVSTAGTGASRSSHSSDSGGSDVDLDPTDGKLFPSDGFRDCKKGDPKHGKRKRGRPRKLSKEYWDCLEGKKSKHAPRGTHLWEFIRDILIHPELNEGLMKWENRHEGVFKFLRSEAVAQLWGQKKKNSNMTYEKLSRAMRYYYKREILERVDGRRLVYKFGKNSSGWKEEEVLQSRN
# Outline: as §1
# CRX = CRX (Homo sapiens, UniProt O43186 1-299); conditions: protein: recombinant; tags: N-terminal GST; dsDNA, one strand shown
# Outline: as §1
# ETV1 = ETV1 (Homo sapiens, UniProt P50549 1-477); conditions: protein: recombinant; tags: N-terminal GST; dsDNA, one strand shown
# Outline: as §1
# ERF = target: T6, ERF (Homo sapiens, UniProt P50548 1-548); conditions: protein: recombinant; tags: N-terminal GST; dsDNA, one strand shown
# T6 sequence: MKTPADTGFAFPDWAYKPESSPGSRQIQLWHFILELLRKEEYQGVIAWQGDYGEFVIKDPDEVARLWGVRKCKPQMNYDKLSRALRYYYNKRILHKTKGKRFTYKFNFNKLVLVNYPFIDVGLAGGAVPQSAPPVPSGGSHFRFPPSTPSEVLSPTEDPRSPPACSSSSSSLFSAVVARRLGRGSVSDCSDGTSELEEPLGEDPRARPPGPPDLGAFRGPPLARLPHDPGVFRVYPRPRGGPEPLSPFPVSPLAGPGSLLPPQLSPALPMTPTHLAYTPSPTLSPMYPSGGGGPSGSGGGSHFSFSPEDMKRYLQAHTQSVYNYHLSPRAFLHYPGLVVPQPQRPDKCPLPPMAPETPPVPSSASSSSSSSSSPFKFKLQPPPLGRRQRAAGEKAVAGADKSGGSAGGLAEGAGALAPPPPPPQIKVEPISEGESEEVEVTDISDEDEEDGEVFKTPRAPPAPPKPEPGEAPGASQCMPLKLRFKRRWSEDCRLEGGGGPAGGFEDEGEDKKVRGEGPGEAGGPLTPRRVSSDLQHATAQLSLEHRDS
# Outline: as §1
# ETV3L = target: T7, ETV3L (Homo sapiens, UniProt Q6ZN32 1-361); conditions: protein: recombinant; tags: N-terminal GST; dsDNA, one strand shown
# T7 sequence: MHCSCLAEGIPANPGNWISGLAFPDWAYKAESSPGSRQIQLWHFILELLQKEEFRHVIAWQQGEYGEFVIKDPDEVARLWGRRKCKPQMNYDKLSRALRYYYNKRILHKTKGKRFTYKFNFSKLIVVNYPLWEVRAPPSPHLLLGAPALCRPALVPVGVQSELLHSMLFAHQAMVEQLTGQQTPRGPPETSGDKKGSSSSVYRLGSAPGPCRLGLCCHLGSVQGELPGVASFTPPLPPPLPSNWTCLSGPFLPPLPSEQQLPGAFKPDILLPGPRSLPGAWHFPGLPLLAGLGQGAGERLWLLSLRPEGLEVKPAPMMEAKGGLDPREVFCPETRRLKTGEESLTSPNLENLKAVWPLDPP
# Outline: as §1
# ETS2 = target: T8, ETS2 (Homo sapiens, UniProt P15036 1-469); conditions: protein: recombinant; tags: N-terminal GST; dsDNA, one strand shown
# T8 sequence: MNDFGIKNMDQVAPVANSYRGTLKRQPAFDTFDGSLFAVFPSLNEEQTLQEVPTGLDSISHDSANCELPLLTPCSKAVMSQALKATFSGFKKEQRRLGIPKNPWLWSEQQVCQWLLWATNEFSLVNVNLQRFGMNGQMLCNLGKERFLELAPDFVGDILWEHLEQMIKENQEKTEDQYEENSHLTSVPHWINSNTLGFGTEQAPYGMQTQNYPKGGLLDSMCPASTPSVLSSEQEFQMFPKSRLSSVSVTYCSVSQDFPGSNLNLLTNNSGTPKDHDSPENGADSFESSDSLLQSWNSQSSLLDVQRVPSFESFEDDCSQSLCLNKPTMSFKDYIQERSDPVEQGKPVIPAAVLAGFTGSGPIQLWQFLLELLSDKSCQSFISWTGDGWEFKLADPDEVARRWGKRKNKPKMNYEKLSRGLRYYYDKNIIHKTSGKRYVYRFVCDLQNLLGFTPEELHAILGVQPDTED
# Outline: as §1
# SPDEF = target: T9, SPDEF (Homo sapiens, UniProt O95238 1-335); conditions: protein: recombinant; tags: N-terminal GST; dsDNA, one strand shown
# T9 sequence: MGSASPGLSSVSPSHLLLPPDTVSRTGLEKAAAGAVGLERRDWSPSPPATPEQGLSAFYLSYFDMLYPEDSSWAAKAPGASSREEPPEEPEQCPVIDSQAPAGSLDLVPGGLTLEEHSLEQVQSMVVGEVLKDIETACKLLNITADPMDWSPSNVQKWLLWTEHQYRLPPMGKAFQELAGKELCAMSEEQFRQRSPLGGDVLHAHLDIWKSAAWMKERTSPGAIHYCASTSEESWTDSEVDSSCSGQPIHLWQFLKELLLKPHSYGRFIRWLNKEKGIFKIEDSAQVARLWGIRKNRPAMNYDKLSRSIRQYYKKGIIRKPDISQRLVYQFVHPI
# Outline: as §1
# ETV7 = target: T10, ETV7 (Homo sapiens, UniProt Q9Y603 1-341); conditions: protein: recombinant; tags: N-terminal GST; dsDNA, one strand shown
# T10 sequence: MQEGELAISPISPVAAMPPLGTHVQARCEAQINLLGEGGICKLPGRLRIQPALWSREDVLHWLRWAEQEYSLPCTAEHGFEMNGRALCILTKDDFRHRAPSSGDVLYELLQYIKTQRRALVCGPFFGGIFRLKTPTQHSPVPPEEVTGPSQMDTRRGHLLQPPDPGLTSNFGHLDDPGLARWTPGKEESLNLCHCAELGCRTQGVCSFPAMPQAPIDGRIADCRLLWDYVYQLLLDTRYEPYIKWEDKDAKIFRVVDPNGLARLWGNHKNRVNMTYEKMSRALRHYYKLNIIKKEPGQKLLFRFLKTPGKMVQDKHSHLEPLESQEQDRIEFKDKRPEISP
# Outline: as §1
# ELF5 = target: T11, ELF5 (Homo sapiens, UniProt Q9UKW6-2 1-255); conditions: protein: recombinant; tags: N-terminal GST; dsDNA, one strand shown
# T11 sequence: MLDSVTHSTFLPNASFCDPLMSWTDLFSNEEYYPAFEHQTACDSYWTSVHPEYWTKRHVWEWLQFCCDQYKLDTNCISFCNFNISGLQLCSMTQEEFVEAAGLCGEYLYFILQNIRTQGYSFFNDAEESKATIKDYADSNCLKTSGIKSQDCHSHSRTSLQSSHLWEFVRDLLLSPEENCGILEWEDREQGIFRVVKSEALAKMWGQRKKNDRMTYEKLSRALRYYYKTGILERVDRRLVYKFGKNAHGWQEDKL
# Outline: as §1
# ETV3 = target: T12, ETV3 (Homo sapiens, UniProt P41162-2 1-143); conditions: protein: recombinant; tags: N-terminal GST; dsDNA, one strand shown
# T12 sequence: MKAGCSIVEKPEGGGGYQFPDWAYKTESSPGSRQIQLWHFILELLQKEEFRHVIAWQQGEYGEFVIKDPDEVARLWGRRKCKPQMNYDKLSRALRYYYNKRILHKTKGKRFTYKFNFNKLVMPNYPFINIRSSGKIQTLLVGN
# Outline: as §1
# ETV6 = ETV6 (Homo sapiens, UniProt P41212 1-452); conditions: protein: recombinant; tags: N-terminal GST; dsDNA, one strand shown
# Outline: as §1
# Sequence of CRX (O43186 whole entry): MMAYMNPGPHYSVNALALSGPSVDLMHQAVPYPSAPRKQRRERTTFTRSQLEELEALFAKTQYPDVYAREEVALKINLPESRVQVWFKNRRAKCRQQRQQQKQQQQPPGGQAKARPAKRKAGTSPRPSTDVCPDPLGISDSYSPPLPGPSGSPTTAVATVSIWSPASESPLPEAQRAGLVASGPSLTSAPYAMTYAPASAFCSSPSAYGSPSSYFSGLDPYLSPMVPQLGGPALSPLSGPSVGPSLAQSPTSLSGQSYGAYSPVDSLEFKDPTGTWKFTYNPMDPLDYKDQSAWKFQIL
# Sequence of ETV1 (P50549 whole entry): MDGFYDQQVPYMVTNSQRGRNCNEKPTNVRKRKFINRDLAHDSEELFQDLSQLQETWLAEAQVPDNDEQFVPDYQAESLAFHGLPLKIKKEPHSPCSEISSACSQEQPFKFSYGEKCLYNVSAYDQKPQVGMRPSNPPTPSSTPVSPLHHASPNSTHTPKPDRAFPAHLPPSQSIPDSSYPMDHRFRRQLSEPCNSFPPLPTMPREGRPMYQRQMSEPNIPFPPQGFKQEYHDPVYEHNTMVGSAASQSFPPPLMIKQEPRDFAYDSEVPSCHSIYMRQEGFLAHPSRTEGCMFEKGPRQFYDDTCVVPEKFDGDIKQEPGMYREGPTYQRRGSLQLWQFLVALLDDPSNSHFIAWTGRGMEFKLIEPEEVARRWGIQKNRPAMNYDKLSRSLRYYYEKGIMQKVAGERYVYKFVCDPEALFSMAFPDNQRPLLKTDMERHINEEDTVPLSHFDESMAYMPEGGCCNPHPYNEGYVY
# Sequence of HSF1 (Q00613 whole entry): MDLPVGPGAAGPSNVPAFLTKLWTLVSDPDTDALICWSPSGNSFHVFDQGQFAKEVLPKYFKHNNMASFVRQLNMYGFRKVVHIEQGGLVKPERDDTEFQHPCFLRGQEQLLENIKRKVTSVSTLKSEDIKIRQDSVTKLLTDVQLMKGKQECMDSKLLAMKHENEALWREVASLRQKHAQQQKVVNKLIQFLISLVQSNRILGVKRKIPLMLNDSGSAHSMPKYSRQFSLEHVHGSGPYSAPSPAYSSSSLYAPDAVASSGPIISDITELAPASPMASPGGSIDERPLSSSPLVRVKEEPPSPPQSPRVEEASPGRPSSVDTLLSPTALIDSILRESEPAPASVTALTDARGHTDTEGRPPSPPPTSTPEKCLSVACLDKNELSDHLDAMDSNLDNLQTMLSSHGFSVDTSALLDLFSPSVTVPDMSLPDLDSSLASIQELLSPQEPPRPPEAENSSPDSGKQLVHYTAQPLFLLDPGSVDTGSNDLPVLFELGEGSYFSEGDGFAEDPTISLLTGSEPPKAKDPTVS
# Sequence of ETV6 (P41212 whole entry): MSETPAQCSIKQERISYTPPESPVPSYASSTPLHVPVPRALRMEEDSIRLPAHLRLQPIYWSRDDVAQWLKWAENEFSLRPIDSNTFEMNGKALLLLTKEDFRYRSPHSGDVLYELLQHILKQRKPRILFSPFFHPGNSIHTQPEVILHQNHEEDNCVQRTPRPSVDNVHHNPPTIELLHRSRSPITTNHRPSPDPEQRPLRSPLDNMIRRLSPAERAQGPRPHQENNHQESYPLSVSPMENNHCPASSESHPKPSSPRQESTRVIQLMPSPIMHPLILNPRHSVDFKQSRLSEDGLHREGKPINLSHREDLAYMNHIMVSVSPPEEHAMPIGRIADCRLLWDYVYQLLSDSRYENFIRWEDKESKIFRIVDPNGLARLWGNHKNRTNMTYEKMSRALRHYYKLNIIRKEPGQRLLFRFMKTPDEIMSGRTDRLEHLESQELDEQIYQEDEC
# Sequence of ELF4 (Q99607 whole entry): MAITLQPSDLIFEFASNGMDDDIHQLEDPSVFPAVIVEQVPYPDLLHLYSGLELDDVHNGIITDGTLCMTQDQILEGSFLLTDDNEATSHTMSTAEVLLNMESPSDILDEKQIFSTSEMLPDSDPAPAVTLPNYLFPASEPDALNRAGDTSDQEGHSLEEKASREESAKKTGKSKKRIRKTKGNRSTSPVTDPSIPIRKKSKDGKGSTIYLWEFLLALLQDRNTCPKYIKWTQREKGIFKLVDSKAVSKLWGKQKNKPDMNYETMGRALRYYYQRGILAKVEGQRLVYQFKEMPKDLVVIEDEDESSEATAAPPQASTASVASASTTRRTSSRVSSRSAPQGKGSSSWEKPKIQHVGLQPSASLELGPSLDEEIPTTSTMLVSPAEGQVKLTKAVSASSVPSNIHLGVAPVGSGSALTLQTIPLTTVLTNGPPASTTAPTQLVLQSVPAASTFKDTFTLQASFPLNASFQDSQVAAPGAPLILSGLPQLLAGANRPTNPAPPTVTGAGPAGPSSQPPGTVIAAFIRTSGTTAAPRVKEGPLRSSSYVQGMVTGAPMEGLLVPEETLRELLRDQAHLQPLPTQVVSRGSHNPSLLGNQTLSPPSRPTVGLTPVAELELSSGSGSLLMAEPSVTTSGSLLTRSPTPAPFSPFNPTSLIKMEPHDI
# Sequence of ETV5 (P41161 whole entry): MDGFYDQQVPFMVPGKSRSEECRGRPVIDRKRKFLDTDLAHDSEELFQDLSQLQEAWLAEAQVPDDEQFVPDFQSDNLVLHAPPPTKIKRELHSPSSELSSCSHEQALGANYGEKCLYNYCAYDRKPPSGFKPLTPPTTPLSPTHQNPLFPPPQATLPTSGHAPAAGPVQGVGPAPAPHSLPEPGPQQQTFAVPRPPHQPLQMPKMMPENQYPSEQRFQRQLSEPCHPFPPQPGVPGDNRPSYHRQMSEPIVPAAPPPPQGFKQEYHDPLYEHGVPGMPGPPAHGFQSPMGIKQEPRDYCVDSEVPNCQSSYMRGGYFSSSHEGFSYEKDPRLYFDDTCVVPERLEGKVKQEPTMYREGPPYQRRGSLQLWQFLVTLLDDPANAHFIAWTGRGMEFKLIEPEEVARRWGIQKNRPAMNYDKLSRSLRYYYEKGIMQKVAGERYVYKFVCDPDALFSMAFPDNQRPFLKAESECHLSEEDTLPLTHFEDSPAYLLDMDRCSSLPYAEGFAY
sequence,measurement,setting,value
ATTCCG,binding signal,FEV,"1.79 fold enrichment (6-mer frequency, TF over GST control)"
same,binding signal,ETV5,"1.97 fold enrichment (6-mer frequency, TF over GST control)"
same,binding signal,HSF1,"1.52 fold enrichment (6-mer frequency, TF over GST control)"
same,binding signal,SPIC,"1.82 fold enrichment (6-mer frequency, TF over GST control)"
same,binding signal,ELF4,"1.61 fold enrichment (6-mer frequency, TF over GST control)"
same,binding signal,ELK4,"1.54 fold enrichment (6-mer frequency, TF over GST control)"
same,binding signal,ETV2,"1.79 fold enrichment (6-mer frequency, TF over GST control)"
same,binding signal,ELF3,"1.78 fold enrichment (6-mer frequency, TF over GST control)"
same,binding signal,CRX,"1.27 fold enrichment (6-mer frequency, TF over GST control)"
same,binding signal,ETV1,"1.81 fold enrichment (6-mer frequency, TF over GST control)"
same,binding signal,ERF,"1.58 fold enrichment (6-mer frequency, TF over GST control)"
same,binding signal,ETV3L,"1.74 fold enrichment (6-mer frequency, TF over GST control)"
same,binding signal,ETS2,"1.78 fold enrichment (6-mer frequency, TF over GST control)"
same,binding signal,SPDEF,"1.85 fold enrichment (6-mer frequency, TF over GST control)"
same,binding signal,ETV7,"1.62 fold enrichment (6-mer frequency, TF over GST control)"
same,binding signal,ELF5,"2.17 fold enrichment (6-mer frequency, TF over GST control)"
same,binding signal,ETV3,"1.89 fold enrichment (6-mer frequency, TF over GST control)"
same,binding signal,ETV6,"1.78 fold enrichment (6-mer frequency, TF over GST control)"
